PubChem BioAssay AID686978 (National Center for Advancing Translational Sciences (NCATS), 2013)
The campaign covered roughly 420,000 compounds. About 64,000 (15%) were called active. Inconclusive results (about 27%) are left out. The call rests on the fitted dose curve; in most records, active means well fitted inhibition curve with a large enough effect; inconclusive means small, poorly fitted or top-dose-only effect; inactive means flat fitted curve, though single readings scatter. Only a sample is shown. A call without a number means that no potency is given here.

Assay: qHTS for Inhibitors of human tyrosyl-DNA phosphodiesterase 1 (TDP1): qHTS in cells in absence of CPT; further: nearly all actives have a fitted effect of over 55% in size
Conditions: DT40 Tdp1-/- hTDP1 cells, no CPT, ATP luminescence, 48 h; activity change, negative = growth inhibition: at 46.2 µM (top of the series)
Outline: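 Chicken DT40 Tdp1-/- cells stably complemented with human TDP1 were seeded at 400 cells/well with DMSO in place of 20 nM camptothecin. After compound pinning, cells grew at least 48 hr at 37 °C; viability read by CellTiter-Glo luminescence.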
Potency means the concentration at half of the fitted maximal effect.

| SMILES | Potency |
| --- | --- |
| Cc1cc(=O)n2nc(N3CCCC(C(=O)N4CCN(C)CC4)C3)sc2n1 (centres undefined) | inactive |
| CNC(=O)NC(=O)CSc1nnc(-c2ccc(F)cc2)n1CC1CCCO1 (centres undefined) | inactive |
| Cc1ccc(S(=O)(=O)N(C)C)cc1NC(=O)c1ccccc1Br | inactive |
| COc1ccc(C(=O)OCC(=O)N2CC(=O)Nc3ccccc32)cc1Br | inactive |
| O=C(COC(=O)c1cccnc1Cl)NC(=O)NC1CCCCC1 | inactive |
| CCCS(=O)(=O)NC(=O)C1(C)CCCN(C(=O)c2cccs2)C1 (centres undefined) | inactive |
| O=C(Nc1cccnc1)c1ccc(Cl)cc1[N+](=O)[O-] | inactive |
| CN(C)CCN(C(=O)C1=COCCO1)c1nc2ccc(Cl)cc2s1 | inactive |
| CC(C)(C)NCC(O)COc1cccc2[nH]c(=O)[nH]c12 (centres undefined) | inactive |
| Cc1ccc2c(c1)N(CC(=O)N1CCC(O)CC1)C(=O)CO2 | inactive |
| CC(=O)c1cccc(-c2cnc3c(NC=O)cc(-c4ccc(N5CCN(C)CC5)cc4)cn23)c1 | 16.4 µM (active) |
| Cc1ccc(N=C2SCCCN2C(=O)c2cccc(N3C(=O)CCC3=O)c2)cc1Cl | inactive |
| O=C1c2ccccc2S(=O)(=O)N1Cc1c(F)cccc1Cl | inactive |
| CC1CN(C(=S)Nc2cccc(F)c2)CC(C)O1 (centres undefined) | inactive |
| O=C(COC(=O)c1ccc([N+](=O)[O-])cc1Cl)NC(=O)c1ccccc1 | inactive |
| CC[C@]12c3[nH]c4ccc(OC)cc4c3CCN1C(=O)C(CC(=O)NCCN1CCOCC1)C[C@@H]2C(=O)N1CCN(C(=O)C2CC2)CC1 (some centres undefined) | inactive |
| COc1ccc(NC(=O)COC(=O)c2ccncc2)c(OC)c1 | inactive |
| Cc1cc(O)c(C2(O)C(=O)Nc3ccccc32)cc1C (centres undefined) | inactive |
| Oc1ccc(N=Nc2nccs2)c(O)c1 | 20.6 µM (active) |
| CC(=O)N1CSCC1C(=O)O (centres undefined) | inactive |
| CCOc1ccc(CC(=O)NCCc2csc3nc(-c4ccccc4F)nn23)cc1 | inactive |
| CN(C(=O)CN1C(=O)CCSc2ccc(S(=O)(=O)N3CCCC3)cc21)c1ccccc1 | inactive |
| Cc1c(CN2CCC(C)CC2)c(=O)n(-c2ccccc2)n1C | inactive |
| S=c1[nH]nc(Nc2ccccc2)s1 | inactive |
| O=C(CCN1CCN(C/C=C/c2ccccc2)CC1)Nc1cccc(F)c1 | inactive |
| Nc1nonc1-c1noc(-c2ccc(Br)o2)n1 | inactive |

| SMILES | Potency |
| --- | --- |
| Cc1ccc(SCC(=O)Nc2ncc(C)s2)cc1 | inactive |
| OC(CBr)C[n+]1cccc2cc(Br)ccc21 (centres undefined) | 11.2 µM (active) |
| Cc1ccccc1-n1cc(CNC(=O)C2CCC(=O)N(C3CC3)C2)cn1 (centres undefined) | inactive |
| CS(=O)(=O)N1CCC[C@@]2(CCN(c3ccncc3)C2)C1 | inactive |
| Cc1ccc(CNS(=O)(=O)c2ccc(-c3cc(C(F)(F)F)on3)s2)cc1 | inactive |
| COc1ccc(OCC(=O)N2CCN(C(=O)c3cccs3)CC2)cc1 | inactive |
| CN1C=CC=C/C1=C1\SC(=S)N(Cc2ccccc2)C1=O | inactive |
| Cc1ccc(OCC(=O)Oc2ccccc2[N+](=O)[O-])cc1 | inactive |
| COc1ccc(S(=O)(=O)NC(C)C(=O)NCc2ccncc2)cc1Cl (centres undefined) | inactive |
| O=C(NCc1cccs1)c1ccc(Br)o1 | inactive |
| CC1CCCCN1CCCNC(=O)Cn1ncc2c([nH]c3ccccc32)c1=O (centres undefined) | inactive |
| CC1OC2C(OC1C)N(S(C)(=O)=O)CCN2S(C)(=O)=O (centres undefined) | inactive |
| Cc1cc(=O)oc2cc(NC(=O)C(C)Oc3ccccc3)ccc12 (centres undefined) | inactive |
| CN(C)C1=NC[C@H](Cc2ccccc2)N1CCc1ccc(F)cc1 | inactive |
| Cc1cccc(NC(=O)COC(=O)CCc2ccccc2)c1C | inactive |
| CC(=O)Nc1ccc(NC(=O)CN2CCCC(C)C2)c(Cl)c1 (centres undefined) | inactive |
| O=C(Nc1ccc(-c2ccc3nncn3n2)cc1)C1CCCCC1 | 16.4 µM (active) |
| COc1ccc(CN2C(=O)CN=C2Nc2ccc(C)cc2C)cc1 | inactive |
| C[C@@H]1NC(=O)[C@@]2(C)[C@@H](c3ccccc3)[C@H]3COc4ccccc4[C@@H]3N2C1=O | inactive |
| CCCCn1c(N)c(N(CCC(C)C)C(=O)c2ccc(COc3ccccc3)o2)c(=O)[nH]c1=O | inactive |
| CCC(CO)Oc1cc(NC(=O)c2cccc(F)c2)c2ncn(C(C)C)c2c1 (centres undefined) | inactive |
| COc1ccc(S(=O)(=O)N2CCC(C(=O)NCCC(=O)NCc3cccc(OC)c3)CC2)cc1 | inactive |
| COc1ccc(C(=O)Nc2ccc(S(=O)(=O)Nc3onc(C)c3C)cc2)cc1OC | inactive |
| O=C(CNC(=O)c1ccccc1)NCC(=O)OCc1ccc(Cl)cc1 | inactive |
| CCCC(=O)Nc1cccc(NC(=S)NC(=O)C(C)Oc2ccc(Cl)cc2Cl)c1 (centres undefined) | inactive |
| Cc1ccccc1S(=O)(=O)NC(=O)C1(C)CCN1C(=O)C1(c2ccc(Cl)cc2)CC1 (centres undefined) | inactive |

| SMILES | Potency |
| --- | --- |
| Cc1ccc(N2C(=O)CN=C2Nc2nc(C)cc(C)n2)cc1 | inactive |
| Cc1ccc(OCC(=O)Nc2ccc(N3CCN(C(=O)c4ccco4)CC3)cc2)c(C)c1 | 8.2 µM (active) |
| COc1ccc(NC(=O)CC(NC(C)c2ccccc2)C(=O)O)cc1 (centres undefined) | inactive |
| CCCNC(=O)c1onc(CSc2ccc(F)cc2)c1C(=O)NC(C)C | inactive |
| CCN1/C(=C/C(=S)Nc2ccccc2)Sc2ccccc21 | 4.11 µM (active) |
| O=C(NC1CCCC1)c1ccc(Br)s1 | inactive |
| CCc1ccc(-n2nc(C)c3c(C)cc(=O)n(CC(=O)Nc4ccc(F)cc4C)c32)cc1 | inactive |
| COc1ccc(C(C(=O)NC2CCCCC2)N(C(=O)CCl)c2ccccc2Cl)cc1 (centres undefined) | 14.6 µM (active) |
| Cc1cc(C)c(C)c(S(=O)(=O)Nc2ccc(O)cc2)c1C | 11.6 µM (active) |
| CCN(CC)C(=O)CSC1c2ccccc2C(=O)N1c1ccccc1 (centres undefined) | inactive |
| CC(=O)Nc1ccc(/C=N/Nc2ccc(C(=O)c3c(C)cc4ccccn34)cc2[N+](=O)[O-])cc1 | 11.6 µM (active) |
| Cc1ccc(NS(=O)(=O)c2cccs2)cc1S(=O)(=O)N1CCCCCC1 | inactive |
| CN(C(=O)CCN1C(=O)/C(=C/c2ccccc2F)SC1=S)C1CCS(=O)(=O)C1 (centres undefined) | 23.1 µM (active) |
| COc1ccc(CCNC(=O)CSc2nc3[nH]ncc3c(=O)n2-c2cccc(C(F)(F)F)c2)cc1OC | inactive |
| O=S(=O)(NCCc1nnc2ccc(SCc3ccc(Cl)cc3Cl)nn12)c1ccccc1 | 14.6 µM (active) |
| COc1ccc(C(C(=O)NC2CCCCC2)N(C(=O)Cc2c[nH]c3ccccc23)c2ccccc2)cc1OC (centres undefined) | 18.4 µM (active) |
| CCOc1ccc(C(=O)NC2CCN(C(=O)Nc3ccccc3OC)CC2)cc1 | inactive |
| CN(CCC#N)c1ncnc2scc(-c3ccccc3)c12 | 14.6 µM (active) |
| COc1ccc(C(C)=O)cc1COC(=O)Cn1cnc2ccccc2c1=O | inactive |
| CC(=O)Nc1ccc(S(=O)(=O)N2CCC(NC(=O)c3ccccc3)CC2)cc1 | inactive |
| C=CCn1c(COc2ccccc2C)nnc1SCC(=O)O | inactive |
| COc1ccccc1C(=O)N/C(=C/c1ccco1)C(=O)Nc1ccc(C(=O)O)cc1 | inactive |
| CCOC(=O)C1=C(O)/C(=C/c2ccc(OCC(=O)Nc3ccc(C)cc3)cc2)N=C1C | inactive |
| CCC1CCCCN1C(=S)Nc1ccc(C(C)=O)cc1 (centres undefined) | inactive |
| COc1ccc(N(CC(=O)NC(C)(C)C)C(=O)c2ccco2)cc1 | inactive |
| COc1cccc(NC(=O)c2ccc(S(=O)(=O)N(C)C)cc2)c1 | inactive |

| SMILES | Potency |
| --- | --- |
| NC(=O)C1CCN(C(=O)COc2cccc3cccnc23)CC1 | inactive |
| CSCCC(NS(=O)(=O)c1ccc(C)cc1)C(=O)NCCc1c[nH]c2ccccc12 (centres undefined) | inactive |
| CCC1C(=O)NCCN1C(=O)c1ccc2nc(Cc3ccc(OC)cc3)oc2c1 (centres undefined) | inactive |
| COCCN1C(=O)N[C@@H](CCc2ccccc2)[C@H](C(C)=O)[C@H]1C | inactive |
| CC1(C)OC[C@@H](COC(=O)CCc2ccc(OC[C@@H](O)CNCCNC(=O)N3CCOCC3)cc2)O1 | inactive |
| COc1ccc(NC(=O)Cn2ncn3c(cc4ccccc43)c2=O)c(OC)c1OC | inactive |
| COc1cccc(C(=O)Nc2c3c(nn2-c2cccc(C)c2C)CS(=O)(=O)C3)c1OC | 15.8 µM (active) |
| COc1ccc(-n2c(SCC(=O)Nc3ccc(Cl)c(C)c3)nc3n[nH]c(C)c3c2=N)cc1 | 9.2 µM (active) |
| O=C(Cc1ccc(S(=O)(=O)N2CCOCC2)s1)Nc1ccc(Br)c(C(F)(F)F)c1 | 25.9 µM (active) |
| CCOC(=O)c1cc2cc(C)ccc2[nH]1 | inactive |
| CN(Cc1ccccc1)C(=O)[C@@H]1CCCN1C(=O)[C@@H]1CCCN1C(=O)c1c(F)cccc1F | inactive |
| CC(=O)c1cccc(OCC(=O)OCC(=O)Nc2cc(S(=O)(=O)N3CCCCC3)ccc2C)c1 | inactive |
| Cc1nc(N)c(Br)c(C)c1Br | inactive |
| C=CCn1c(SCC(=O)NC(=O)Cc2ccccc2)nc2ccccc2c1=O | inactive |
| CCOc1ccc(/C=N/NC(=O)CSc2ccccn2)cc1O | inactive |
| CC1CN(Cc2nc3c(c(=O)n(C)c(=O)n3C)n2Cc2cccc(Cl)c2)CC(C)O1 (centres undefined) | inactive |
| Cn1c(SCC(=O)c2ccc(F)cc2)nnc1-c1ccccn1 | inactive |
| CCOC(=O)C1CCCN(C(=O)CSc2nnc3nc(C)cc(C)n23)C1 (centres undefined) | 20.6 µM (active) |
| O=C(CSc1nnnn1C1CCCC1)N1CCCCC1 | inactive |
| COc1ccc(-c2noc(CSc3nnc(-c4ccccc4)n3-c3ccc(F)cc3)n2)c(OC)c1 | 20.6 µM (active) |
| O=C(OCc1ccccc1F)c1ccc2c(c1)OCCO2 | inactive |
| Cc1nn(C)c(C)c1Sc1ccccc1N | inactive |
| COc1ccc(Br)cc1CNC(=O)c1cc(=O)[nH]c2ccc(S(=O)(=O)N3CCCC3)cc12 | inactive |
| COc1ccccc1CNC(=O)CCn1c(=O)c2ccccc2n(CC(=O)Nc2cccc(Cl)c2)c1=O | 18.4 µM (active) |
| CC1CCCN(CC(O)COc2ccc3c(c2)OCO3)C1 (centres undefined) | inactive |
| COc1ccc2oc(=O)c(C(=O)N3CCN(c4ccccc4F)CC3)cc2c1 | inactive |
